Assay results taken from PubChem BioAssay (Tox21).
Inconclusive results are not listed. Activity calls are given as the source filed them. Unless noted, calls come from the whole dose curve; as a rule, active = well fitted curve in the direction sought with a large enough effect in the repeat runs; inconclusive = weak or mixed curves; inactive = no such curve, though single readings can be large; an effect the other way counts as inactive or inconclusive.

Assays:
[1] = qHTS assay to identify small molecule antagonists of the vitamin D receptor (VDR) signaling pathway - cell viability counter screen (AID 743225); note: % is set by controls: 0 for no effect and ±100 for the full control effect; nearly all actives have a fitted effect of over 50% in size
How it was run: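 Cytotoxicity toward the VDR-bla HEK 293T line was scored by ATP-based CellTiter-Glo luminescence, read in the wells already used for the beta-lactamase readout after 16 h compound treatment under 3 nM 1-alpha,25-dihydroxyvitamin D3 stimulation.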

[2] = qHTS assay to identify small molecule agonists of the NFkB signaling pathway (AID 1159509; active = well fitted curve in the direction sought with a large enough effect in the signal ratio in the repeat runs, not every such curve was filed as active; the % refers to the signal ratio; note: series mostly up to about 61 µM; % is set by controls: 0 for no effect and ±100 for the full control effect)
How it was run: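 Beta-lactamase reporter assay run in quantitative high-throughput format on an NF-kB-responsive ME-180 line, with 5 hr compound treatment and a FRET-based blue/green fluorescence readout.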

[3] = qHTS assay to identify small molecule agonists of the NFkB signaling pathway - cell viability counter screen (AID 1159515; calls by dose curve; note: series mostly up to about 61 µM; % is set by controls: 0 for no effect and ±100 for the full control effect; nearly all actives have a fitted effect of over 55% in size)
How it was run: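 Plate 2,000 NFkB-bla ME-180 cells/well; incubate overnight. Add compounds, 5 hr at 37 C. Add FRET substrate, 1.5 hr RT. Add CellTiter-Glo, 30 min RT; read luminescence.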

[4] = qHTS assay to identify small molecule agonists of the endoplasmic reticulum stress response signaling pathway (AID 1159516; active = well fitted activation curve with a large enough effect in the signal ratio in the repeat runs, not every such curve was filed as active; the % refers to the signal ratio; note: % is set by controls: 0 for no effect and ±100 for the full control effect)
How it was run: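 Beta-lactamase expression from the ER stress response element in HeLa reporter cells is quantified with the LiveBLAzer B/G FRET substrate, read at 405 nm excitation after 2 hr at room temperature, following 5 hr compound treatment at 37 C.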

[5] = qHTS assay to identify small molecule agonists of the endoplasmic reticulum stress response signaling pathway - cell viability counter screen (AID 1159517; calls by dose curve; note: series mostly up to about 61 µM; % is set by controls: 0 for no effect and ±100 for the full control effect; nearly all actives have a fitted effect of over 50% in size)
How it was run: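 Steps: seed 1,500 ESRE-bla HeLa cells per well; incubate overnight at 37 C, 5% CO2; add compounds in DMSO for 5 hr; run FRET substrate 2 hr RT; add CellTiter-Glo, wait 30 min, read luminescence.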

[6] = qHTS assay to identify small molecule antagonists of the retinoid-related orphan receptor gamma (ROR-gamma) signaling pathway - cell viability counter screen (AID 1159520); note: % is set by controls: 0 for no effect and ±100 for the full control effect; nearly all actives have a fitted effect of over 50% in size
How it was run: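 Tet-on ROR gamma CHO cells were given compounds for 2 hr, then doxycycline hyclate at 1 uM final, and incubated 16 hr at 37 C. Viability was measured as ATP content by CellTiter-Glo luminescence.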

[7] = molecular target: Nuclear receptor ROR-gamma (Homo sapiens) (UniProt P51449); experiment: qHTS assay to identify small molecule antagonists of the retinoid-related orphan receptor gamma (ROR-gamma) signaling pathway (AID 1159521;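 note: CHO cells with doxycycline inducible ROR-gamma driving an RORE luciferase reporter; top concentration of the series differs between compounds; % is set by controls: 0 for no effect and ±100 for the full control effect; nearly all actives have a fitted effect of over 50% in size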)
How it was run: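 Readout: ONE-Glo luciferase luminescence, 30 min at room temperature. System: Tet-on RORγ CHO, RORE-LUC. Sequence: compound 2 h, doxycycline 1 uM final, 16 h at 37 C.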

[8] = qHTS assay to identify small molecule agonists of the AP-1 signaling pathway - cell viability counter screen (AID 1159525; calls by dose curve; note: nearly all actives have a fitted effect of over 55% in size)
How it was run: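 Same-well cytotoxicity counter screen of the Tox21 10K library in ME-180 cells. The readout is ATP-dependent luminescence after 5 h compound treatment. Data are normalised to DMSO and tetra n-octyl ammonium bromide controls.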

[9] = qHTS assay to identify small molecule agonists of the AP-1 signaling pathway (AID 1159526; calls by dose curve; note: % is set by controls: 0 for no effect and ±100 for the full control effect)
[10] = molecular target: Retinoic acid receptor RXR-alpha (Homo sapiens) (UniProt P19793); experiment: qHTS assay to identify small molecule agonists of the RXR signaling pathway (AID 1159527; calls by dose curve; note: % is set by controls: 0 for no effect and ±100 for the full control effect; nearly all actives have a fitted effect of over 35% in size)
How it was run: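 Reporter activation is measured as beta-lactamase activity via FRET substrate cleavage (emission 460/530 nm) in HEK 293T cells expressing an RXR-alpha-driven bla construct, following 16 hr compound exposure at 37 C.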

[11] = qHTS assay to identify small molecule agonists of the RXR signaling pathway - cell viability counter screen (AID 1159529)
How it was run: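 Tox21 10K compounds were tested for cytotoxicity against GeneBLAzer RXR-alpha HEK 293T cells grown in 2% charcoal-stripped FBS. Exposure lasted 16 hr at 37 C, 5% CO2; viability read by CellTiter-Glo luminescence.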

[12] = qHTS assay to identify small molecule antagonists of the retinoid acid receptor (RAR) signaling pathway - cell viability counter screen (AID 1159551); note: % is set by controls: 0 for no effect and ±100 for the full control effect; nearly all actives have a fitted effect of over 35% in size
How it was run: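 Viability of C3RL4 cells is quantified from ATP by luminescence after 6 h treatment at 37 C with compounds and 1 uM retinol.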

[13] = qHTS assay to identify small molecule agonists of the vitamin D receptor (VDR) signaling pathway - cell viability counter screen (AID 743224)
How it was run: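 In parallel with the bla FRET readout, cytotoxicity toward VDR-bla cells after 16 h compound exposure was assessed by CellTiter-Glo, with luminescence recorded after a 30 min room-temperature incubation.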

[14] = qHTS assay to identify small molecule antagonists of the estrogen related receptor (ERR) signaling pathway - cell viability counter screen (AID 1224818);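 note: series mostly up to about 46 µM; viability measured after 17.5 h of compound exposure; % is set by controls: 0 for no effect and ±100 for the full control effect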
How it was run: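 Cytotoxicity check run alongside the ERR antagonist screen: cells exposed to test compounds 17.5 h at 37 C, viability taken as CellTiter-Fluor fluorescence intensity.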

[15] = qHTS assay to identify small molecule antagonists of the estrogen related receptor signaling pathway with the pleiotropic PPARgamma coactivator (PGC) cell viability counter screen (AID 1224822)
How it was run: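 Viable cell signal (CellTiter-Fluor, 30 min, 37 C/5% CO2) was measured in PGC/ERR cells after a 17.5 h compound incubation.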

Chain of Retinoic acid receptor RXR-alpha (Homo sapiens) (P19793 whole entry, looked up): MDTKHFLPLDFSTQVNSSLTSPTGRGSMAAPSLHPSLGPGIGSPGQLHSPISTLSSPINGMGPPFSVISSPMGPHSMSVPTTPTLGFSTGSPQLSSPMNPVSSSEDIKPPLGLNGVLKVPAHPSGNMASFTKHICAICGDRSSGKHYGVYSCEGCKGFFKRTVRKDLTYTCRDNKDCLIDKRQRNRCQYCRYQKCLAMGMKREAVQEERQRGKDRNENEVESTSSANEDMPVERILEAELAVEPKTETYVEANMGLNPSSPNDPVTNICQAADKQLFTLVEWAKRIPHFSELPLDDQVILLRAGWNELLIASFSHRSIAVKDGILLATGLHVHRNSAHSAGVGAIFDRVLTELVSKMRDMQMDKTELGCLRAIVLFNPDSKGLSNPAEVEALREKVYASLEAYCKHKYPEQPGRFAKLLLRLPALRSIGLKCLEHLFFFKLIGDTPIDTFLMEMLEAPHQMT

O=C1CN=C(c2ccccc2)c2cc([N+](=O)[O-])ccc2N1
inactive: outcome [1] | outcome [2] | outcome [3] | outcome [4] | Potency [5] | Potency [6] | Potency [7] | Potency [8] | outcome [9] | Potency [10] | Potency [11] | Potency [12]

CCN(Cc1ccc(Cl)nc1)/C(=C/[N+](=O)[O-])NC
inactive: outcome [1] | outcome [2] | outcome [3] | outcome [4] | Potency [5] | Potency [6] | Potency [7] | Potency [8] | outcome [9] | Potency [10] | Potency [11] | Potency [12]

CC(C)NCC(O)c1ccc(N)c(C#N)c1 (configuration not stated)
inactive: Potency [13] | outcome [1] | outcome [2] | outcome [3] | outcome [4] | Potency [5] | Potency [6] | Potency [7] | Potency [8] | outcome [9] | Potency [10] | Potency [11] | Potency [12]

O=C(CCCN1CCC(n2c(=O)[nH]c3ccccc32)CC1)c1ccc(F)cc1
inactive: Potency [13] | outcome [1] | outcome [2] | outcome [3] | outcome [4] | Potency [5] | Potency [6] | Potency [7] | Potency [8] | outcome [9] | Potency [10] | Potency [11] | Potency [12]

CCCCC(=O)Cl
inactive: outcome [1] | outcome [2] | outcome [3] | outcome [4] | Potency [5] | Potency [6] | Potency [7] | Potency [8] | outcome [9] | Potency [10] | Potency [11] | Potency [12]

O=P(O)(Oc1ccccc1)Oc1ccccc1
inactive: Potency [13] | outcome [1] | outcome [2] | outcome [3] | outcome [4] | Potency [5] | Potency [6] | Potency [7] | Potency [8] | outcome [9] | Potency [10] | Potency [11] | Potency [12]

NC1=NC(=O)C(c2ccccc2)O1 (configuration not stated)
inactive: Potency [13] | outcome [1] | outcome [2] | outcome [3] | outcome [4] | Potency [5] | Potency [6] | Potency [7] | Potency [8] | outcome [9] | Potency [10] | Potency [11] | Potency [12]

C[C@@H]1CN(C2CCC(C#N)(c3ccc(F)cc3)CC2)CC[C@]1(C(=O)O)c1ccccc1 (some centres not stated)
inactive: Potency [13] | outcome [1] | outcome [2] | outcome [3] | outcome [4] | Potency [5] | Potency [6] | Potency [7] | Potency [8] | outcome [9] | Potency [10] | Potency [11] | Potency [12]

CNC(=O)O/N=C(\C)SC
inactive: Potency [13] | outcome [1] | outcome [2] | outcome [3] | outcome [4] | Potency [5] | Potency [6] | Potency [7] | Potency [8] | outcome [9] | Potency [10] | Potency [11] | Potency [12]

CCOC(=O)C(c1c(O)c2ccccc2oc1=O)c1c(O)c2ccccc2oc1=O
inactive: Potency [13] | outcome [2] | outcome [3] | outcome [4] | Potency [5] | Potency [6] | Potency [7] | Potency [8] | outcome [9] | Potency [10] | Potency [11] | Potency [12]

O=C(CCN1CC1)OCC(CO)(COC(=O)CCN1CC1)COC(=O)CCN1CC1
inactive: Potency [13] | outcome [2] | outcome [3] | outcome [4] | Potency [5] | Potency [6] | Potency [7] | Potency [8] | outcome [9] | Potency [10] | Potency [11] | Potency [12]

COP(=S)(OC)Oc1ccc(S(N)(=O)=O)cc1
inactive: outcome [1] | outcome [2] | outcome [3] | outcome [4] | Potency [5] | Potency [6] | Potency [7] | Potency [8] | outcome [9] | Potency [10] | Potency [11] | Potency [12]

OCCBr
inactive: Potency [13] | outcome [2] | outcome [3] | outcome [4] | Potency [5] | Potency [6] | Potency [7] | Potency [8] | outcome [9] | Potency [10] | Potency [11] | Potency [12]

CC1=C(C(=O)O)N2C(=O)[C@@H](N)[C@H]2SC1
inactive: Potency [13] | outcome [1] | outcome [2] | outcome [3] | outcome [4] | Potency [5] | activity, negative = cytotoxicity [6] 0.102% [at 19 µM] | activity change, negative = inhibition [7] 27.3% [at 19 µM] | viability change, negative = cytotoxic [8] 19.2% [at 15.8 µM] | activation [9] -1.04% [at 15.8 µM] | activation [10] 0.217% [at 15.8 µM] | activity change, negative = cytotoxicity [11] 1.45% [at 15.8 µM] | activity change, negative = cytotoxicity [12] -0.0172% [at 19 µM]

COc1ccc(C(=O)N2CCCC2=O)cc1
inactive: Potency [13] | outcome [1] | outcome [2] | outcome [3] | outcome [4] | Potency [5] | Potency [6] | Potency [7] | Potency [8] | outcome [9] | Potency [10] | Potency [11] | Potency [12] | outcome [14] | outcome [15]

Cc1cccc(C#N)c1
inactive: Potency [13] | outcome [1] | outcome [2] | outcome [3] | outcome [4] | Potency [5] | Potency [6] | Potency [7] | Potency [8] | outcome [9] | Potency [10] | Potency [11] | Potency [12]

CCS(=O)(=O)C(C)(C)S(=O)(=O)CC
inactive: outcome [2] | outcome [3] | outcome [4] | Potency [5] | Potency [6] | Potency [7] | Potency [8] | outcome [9] | Potency [10] | Potency [11] | Potency [12]

O=[N+]([O-])c1cc(Cl)c(Cl)c(Cl)c1
inactive: Potency [13] | outcome [1] | outcome [2] | outcome [3] | outcome [4] | Potency [5] | Potency [6] | Potency [7] | Potency [8] | outcome [9] | Potency [10] | Potency [11] | Potency [12]

CCCCCCI
inactive: Potency [13] | outcome [1] | outcome [2] | outcome [3] | outcome [4] | Potency [5] | Potency [6] | Potency [7] | Potency [8] | outcome [9] | Potency [10] | Potency [11] | Potency [12]

COCC(=O)N(c1c(C)cccc1C)N1CCOC1=O
inactive: Potency [13] | outcome [1] | outcome [2] | outcome [3] | outcome [4] | Potency [5] | Potency [6] | Potency [7] | Potency [8] | outcome [9] | Potency [10] | Potency [11] | Potency [12]

Cc1ncsc1CCCl
inactive: Potency [13] | outcome [2] | outcome [3] | outcome [4] | Potency [5] | Potency [6] | Potency [7] | Potency [8] | outcome [9] | Potency [10] | Potency [11] | Potency [12] | outcome [14] | outcome [15]
